From the supplement of paper PMC3334620
The full ranking holds about 33,000 sequences; the median of “E-score (-0.5 to 0.5)” is about -8e-05, and the highest 2% start at about 0.23. The sample holds the highest values, similar sequences and a random draw of the others, so the mix is not that of the screen.

These sequences were tested against T1, Nrg2 (UniProt P38082) (assay: PBM E-score (8-mer binding enrichment) (E-score (-0.5 to 0.5)); higher = stronger / more preferred TF binding). Conditions: protein concentration: 100 nM; construct: GST-full length.
T1 sequence: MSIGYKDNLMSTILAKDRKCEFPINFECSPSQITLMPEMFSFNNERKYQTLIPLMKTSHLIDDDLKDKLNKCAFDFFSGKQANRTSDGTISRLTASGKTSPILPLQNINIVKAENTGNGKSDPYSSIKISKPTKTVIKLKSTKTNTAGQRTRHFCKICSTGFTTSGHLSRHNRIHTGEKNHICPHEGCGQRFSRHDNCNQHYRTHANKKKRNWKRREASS
Protocol: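 Universal 'all 10-mer' protein binding microarrays (Agilent AMADID 015681) probed with GST-tagged S. cerevisiae TFs (full-length or DBD) made by in vitro transcription/translation (PURExpress), about 100-200 nM. Bound TF was detected with fluorescent anti-GST. Each ungapped 8-mer (which stands for itself and its reverse complement) is scored by the PBM enrichment score (E-score), a modified Wilcoxon-Mann-Whitney statistic from -0.5 to +0.5, computed with the Universal PBM Analysis Suite. Scale: above 0.35 generally sequence-specific binding.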

Sequence | PBM E-score
ATACCCTG | 0.295
ACAGCGGG | -0.0296
AGGGTCAT | 0.132
ATGCTCGG | 0.117
AGGGACAT | 0.301
CAGGGGTA | 0.166
GTATCATA | 0.251
AGCCTACG | 0.0365
ACCATGGG | -0.0447
CAGACAAC | 0.178
AATCTCAA | 0.124
CTTCTCTA | -0.137
ATTGCAAG | 0.137
CTTATTCA | -0.00255
AAGACAAG | -0.0376
AGATGGTA | 0.0502
CATATAAA | 0.00613
ATGCTTTA | -0.178
GTTAGTTA | 0.0784
TCATATCA | 0.0508
CCCTGCAG | 0.26
GTTTGTGA | -0.00935
GAGCGCGC | 0.263
AGATCAAA | 0.0337
AAATTCGT | 0.235

Sequence | PBM E-score
GTAACCAA | 0.0617
CGAGCTCA | 0.108
CGGGACCA | -0.173
CCAACGGA | -0.031
ATTGAACG | -0.0983
GATTATAA | 0.207
TAAATGAA | 0.0819
GGGGACCA | 0.0565
GATGCTCA | -0.12
ATTCGCGC | 0.159
AACCTGAT | 0.0634
TATTAATA | 0.152
ATCAATTC | 0.107
ATGCCTGA | -0.126
GACTGTTA | -0.0515
ACAGTTTC | 0.259
CATGGTAC | 0.00349
TATTGCAA | 0.253
ACCCTAGT | -0.0371
CTCACAAC | 0.206
AATATTCG | 0.177
CTCTGGTA | -0.0435
TAAACTAA | 0.186
CTGTAGTA | 0.245
ACGAGGGC | 0.0428

Sequence | PBM E-score
CAGGGATC | 0.238
AGTTTGCA | -0.0668
ATAAAAGG | -0.128
CATCATTC | 0.0606
CCTCGCGA | 0.179
CTACTGAG | -0.00592
ATGGGTTA | 0.0918
TCCTAGGA | -0.0933
TTGAACAA | -0.0525
ACAGGGCC | 0.295
ATCGTGCG | 0.272
AGCTTTAG | -0.105
AGGGTCGG | 0.0394
GGGAACCA | -0.231
ATCCCTGA | 0.256
GCTAGCAA | -0.0969
AACCCATA | 0.24
AATTGAGG | 0.0708
TATCTCAA | 0.267
CGCGCAGA | 0.232
GATTGGCA | -0.0954
AATGGCAC | -0.0263
CGTTTCAC | -0.00605
GAAAGCCC | 0.0882
ATTTACAA | 0.0879

Sequence | PBM E-score
CGGGTCCA | 0.0193
CAGTTTTC | 0.17
CTGCACCA | -0.0673
CATTGGCC | -0.0708
GACTTCGA | -0.106
ATGAGTAA | 0.0697
GATACTAC | 0.13
AATCATAT | 0.0761
CATTCGCA | -0.0034
ATTTCCCG | 0.264
AATGGCAT | 0.26
AGGCATCC | -0.161
CATCTAAC | -0.152
CATTTTCC | 0.0879
AATGGCCG | -0.134
CGAGGAAC | 0.269
CAGGGCCA | -0.0826
ATACATAA | 0.0727
ATTTCCCA | 0.153
ATTAGTTG | 0.256
CAATTGCC | -0.00722
CCAAGAGA | -0.14
TTAACTAA | 0.249
GCTGATAC | -0.0795
GCGGAATA | 0.0652

Sequence | PBM E-score
ATATATAA | 0.24
ATTAATTC | 0.229
AGTGACTA | -0.133
CTAAGAGA | -0.0214
GACAGACA | 0.248
ACAGGGAG | -0.147
CCTCGAAG | 0.0341
AACGCGAG | 0.092
GAGGGTCA | -0.227
AGCACGGG | -0.00766
GGTAGACC | -0.00427
AATTCTAT | -0.0322
AGTCTTGA | -0.0377
AACTTATT | 0.256
ATACAACC | -0.00323
TGTGAGAA | 0.183
CGCTCGGC | 0.0597
ACAGCTGA | 0.0892
AACGCGAA | 0.249
TCAGCTGA | 0.279
AATGGAAC | 0.108
GCCTAAGA | -0.0546
ACTGAACC | -0.111
CTGCCACA | -0.117
CGGATTGC | 0.161

Sequence | PBM E-score
AGCATAGA | -0.0952
CAGGGCCC | 0.42
ATAAAAAA | 0.0337
TACCCCCA | -0.159
ATTCGTTC | 0.28
ACGGTCCG | -0.231
CATCCACA | 0.0702
GTGTAGTA | -0.0167
AGGGTCGA | 0.262
ACAAGGAT | -0.0601
AACAAATG | 0.0558
ACCCTTCT | -0.104
CCCGCGGA | 0.204
CGGCCTTA | 0.0601
ATCATAGG | -0.0259
CTCTTTTA | -0.0622
AACCTGAA | -0.178
ACTCATTC | 0.117
GAGGGCCC | 0.151
AGCCGCGA | -0.0535
CAGCGTTC | 0.0488
ACTTGAAA | -0.108
AGCTCTGA | -0.199
AGTGAATC | 0.0226
CGAAAAGA | 0.199

Sequence | PBM E-score
GCTGCACC | -0.0621
AAGATCCC | 0.132
ACTCTTTA | -0.0446
ACAACCAC | -0.0501
GCCGCAAC | 0.192
CGAGACCC | 0.263
CACCTCCC | -0.294
ACGTTTCC | -0.16
AAGCGCTT | 0.303
CCTTGCAG | -0.0165
AGGGACCG | 0.231
CAGACGAC | -0.0246
CAATCGAA | 0.258
ACACTGCT | -0.0746
ATCGAGGG | 0.12
CGCGCTGA | 0.0409
ATATATTG | -0.0404
CAGGGGCG | 0.252
CAGATATG | 0.159
AACTGCAG | -0.0636
AGAGGAAC | -0.113
GATCCGAA | 0.243
AAATTGGG | 0.0734
GCCCTGAC | -0.00086
AACGTTTC | -0.144
